ERb SRC1 inh: blocks coactivator binding to human estrogen receptor beta; TR-FRET ER-beta LBD / SRC1-Cy5 peptide binding; receptor agonist-loaded with 1 µM estradiol; AID 633; 86,000 compounds, 1.3% hits; inhibition, % at 25.6 µM; Q92731;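 active means compounds whose percent inhibition of the receptor-coactivator binding signal exceeds about 50% in the single-dose screen, limit read from the data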
Target sequence (Q92731 whole entry, looked up, the tested form may be a part): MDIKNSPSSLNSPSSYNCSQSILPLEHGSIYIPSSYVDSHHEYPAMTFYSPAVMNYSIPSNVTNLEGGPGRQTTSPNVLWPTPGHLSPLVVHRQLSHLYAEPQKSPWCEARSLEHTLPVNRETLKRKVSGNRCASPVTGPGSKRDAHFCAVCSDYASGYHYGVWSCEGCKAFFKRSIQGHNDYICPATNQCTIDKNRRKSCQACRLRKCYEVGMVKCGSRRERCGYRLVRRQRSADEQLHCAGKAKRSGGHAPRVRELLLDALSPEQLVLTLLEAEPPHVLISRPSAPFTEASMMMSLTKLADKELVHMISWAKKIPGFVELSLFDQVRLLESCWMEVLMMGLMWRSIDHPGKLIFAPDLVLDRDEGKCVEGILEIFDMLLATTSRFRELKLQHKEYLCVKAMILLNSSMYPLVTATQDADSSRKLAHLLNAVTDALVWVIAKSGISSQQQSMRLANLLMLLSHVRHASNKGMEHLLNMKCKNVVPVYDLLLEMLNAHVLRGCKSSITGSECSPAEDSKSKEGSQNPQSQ
ERa SRC1 inh: ER-alpha (human) coactivator binding inhibition; P03372; 86,000 compounds, 1.7% hits; TR-FRET ER-alpha LBD / SRC-1 peptide, estradiol-bound; inhibition, % at 25.6 µM; in the data active means inhibition above about 50%
IL1B NFkB pot: enhances IL-1B driven NFkB nuclear translocation; activation, % at 2 µM; 94,000 compounds, 0.3% hits; HUVEC IL-1B NFkB p65 nuclear translocation imaging; AID 819;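 active means activation above 40%, about the mean plus 3 SD, also judged a hit on visual image review; inconclusive means activation above 40% but not a hit on visual review; inactive means activation not above 40% and no visual hit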;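 further: percent activation is computed from the nuclear over cytoplasmic p65 intensity ratio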
IL1B NFkB inh: blocks IL-1B driven NFkB nuclear translocation in HUVEC cells; 94,000 compounds, 0.43% hits; inhibition, % at 2 µM; HUVEC IL-1B NFkB p65 nuclear translocation imaging;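 active means inhibition above about 30% together with a positive call from visual inspection of the well image, limit read from the data; inconclusive means inhibition above a set limit but visual check negative; inactive means inhibition not above a set limit, visual check negative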;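 further: nuclear over cytoplasmic p65 intensity ratio measured by imaging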
ERa coact pot: ER-alpha (human) coactivator binding potentiation. TR-FRET ERalpha-LBD/SRC-Cy5 coactivator binding, 2 h; 100 = basal binding, no effect. coactivator binding (% of control), % at 25.6 µM. 86,000 compounds, 1.3% hits. AID 639; in the data active means activity above about 200%;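 further: binding measured in presence of low estradiol as agonist stimulus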
HUVEC tox IL1B: HUVEC cytotoxicity counter-screen, IL-1B stimulated | HUVEC cell count loss, Hoechst imaging | cell count reduction, % at 2 µM | 94,000 compounds, 0.41% hits | AID 845;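 active means cell count reduction more than 3 SD above the screen-wide mean, cut at about 70% in these data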
Of the large screens only hits and unclear results are named; the others gave an inactive call; [ ] = remark or other dose. In the library only some 3.6% were active in any assay of this set; here they are far more common.

Clc1cccc(-c2nn3c(-c4cccc(Cl)c4)nnc3s2)c1	ERa coact pot 296 (no result: IL1B NFkB pot, IL1B NFkB inh, HUVEC tox IL1B)
Cn1c2ccccc2c2cc(C(=O)OCC(=O)N3CC(=O)Nc4ccccc43)sc21	ERa coact pot 670.2[fluorescence artefact?]
O=C(O)CCN1C(=O)c2ccccc2C1=O	none
CC(NC(=O)CSc1ncnc2nc[nH]c12)c1ccccc1 (stereo unspecified)	none
O=C(CSc1nnc2sc3ccccc3n12)NCc1ccco1	none (no result: ERb SRC1 inh, ERa SRC1 inh, ERa coact pot)
Cc1nc(C)c(C(=O)Nc2nc3c(C)cccc3s2)o1	ERb SRC1 inh 90.7[fluorescence artefact?], ERa SRC1 inh 91.6[fluorescence artefact?]
O=C(c1cccc(Cl)c1)N1CCN(Cc2ccccc2F)CC1	none
O=S(=O)(c1cc(Cl)ccc1Cl)N1CC2CCCN2c2ccc(C(F)(F)F)cc21 (stereo unspecified)	none (no result: ERb SRC1 inh, ERa SRC1 inh, ERa coact pot)
O=C(Cc1ccccc1)Nc1ccc2oc(-c3ccncc3)nc2c1	ERa SRC1 inh 51[fluorescence artefact?], ERa coact pot 299[fluorescence artefact?] (no result: IL1B NFkB pot, IL1B NFkB inh, HUVEC tox IL1B)
N#CCCNc1ccc(OCCC#N)cc1	none
COc1ccc(CN2CC(C(=O)NCCCN3CCCCCC3)CC2=O)cc1 (stereo unspecified)	ERa coact pot 202.6[fluorescence artefact?]
O=C(CNC(=O)c1ccc(Cl)cc1Cl)NCCCn1ccnc1	none
Cc1oc(C(C)(C)C)cc1C(=O)N1CCCC1C(=O)O (stereo unspecified)	none
O=C(c1cc2sccc2n1Cc1ccccc1)N1CCCc2ccccc21	none
COc1cc(OC)nc(Oc2ccccc2C(=O)Oc2cccc(C)c2)n1	none (no result: ERb SRC1 inh, ERa SRC1 inh, ERa coact pot)
CN(CC(=O)N1CCN(c2cccc(Cl)c2)CC1)S(=O)(=O)c1cccs1	none (no result: IL1B NFkB pot, IL1B NFkB inh, HUVEC tox IL1B)
COc1cccc(-c2cc(C(=O)Nc3cc(C)nn3-c3ccccc3)no2)c1	ERa coact pot 455.5
Cc1oc(-c2ccccc2F)nc1CS(=O)(=O)CC(=O)NCc1ccco1	ERb SRC1 inh 91[fluorescence artefact?], ERa SRC1 inh 91[fluorescence artefact?]
O=C(Cn1cnc2sc(-c3ccccc3)cc2c1=O)NCc1ccccc1	ERb SRC1 inh 63[fluorescence artefact?], ERa SRC1 inh 59[fluorescence artefact?], ERa coact pot 216
C=CCSc1nc(N)c(C#N)c(-c2ccccc2)c1C#N	ERa coact pot 237.6[fluorescence artefact?]
CCN(CC)S(=O)(=O)c1cccc(C(=O)N[C@H](C(=O)OCC(N)=O)C(C)C)c1	IL1B NFkB inh 34
CCOC(=O)c1[nH]c2c(c1C)C(=O)CC(c1ccco1)C2 (stereo unspecified)	ERb SRC1 inh 55.9[fluorescence artefact?], ERa SRC1 inh 65.2 (no result: IL1B NFkB pot, IL1B NFkB inh, HUVEC tox IL1B)
CCCN1CCC(N(C)CCc2ccc(OC)c(OC)c2)CC1	none
Clc1cccc(-c2nnc3sc(-c4ccccc4)nn23)c1	none
COc1ccccc1N1C(=O)c2ccccc2NC1c1ccncc1 (stereo unspecified)	none
O=c1c2ccccc2nc(SCc2cc(F)cc3c2OCOC3)n1Cc1ccco1	ERa coact pot 227[fluorescence artefact?]
COC(=O)c1cc(OC)c(OC)cc1NC(=S)N1CCN(C)CC1	HUVEC tox IL1B 73.1 (no result: ERb SRC1 inh, ERa SRC1 inh, ERa coact pot)
COc1cccc(NC(=O)CCc2nc(-c3ccccc3F)no2)c1	HUVEC tox IL1B 82
COc1cccc(NC(=O)CSc2nc3c(c(=O)n2C)SC(C)C3)c1 (stereo unspecified)	none (no result: IL1B NFkB pot, IL1B NFkB inh, HUVEC tox IL1B)
Cc1onc(-c2c(F)cccc2Cl)c1C(=O)NCc1ccco1	none
CCCSc1nc(SCC(=O)NCc2ccccc2)c2c3c(sc2n1)COC(C)(CC)C3 (stereo unspecified)	ERa coact pot 298[fluorescence artefact?]
COc1ccc(C(=O)CN2C(=O)NC(C)(c3ccccc3)C2=O)cc1OC (stereo unspecified)	none
Cc1ccc(C(=O)OCC(=O)NCc2ccco2)cc1	none
O=C(COc1ccc2ccccc2c1CN1CCOCC1)N1CCc2ccccc21	none
CN(Cc1ccccc1)S(=O)(=O)c1ccc(S(=O)(=O)N2CCN(CCC#N)CC2)cc1	IL1B NFkB pot inconclusive
O=C(COC(=O)c1ccccc1)NCc1ccco1	ERb SRC1 inh 60.1, ERa SRC1 inh 76.4[fluorescence artefact?]
C=CCn1c(SCC(=O)Nc2sccc2C(N)=O)nc2ccccc2c1=O	none
CCOC(=O)C1=C(N)n2c(s/c(=C\c3cccnc3)c2=O)=C(C(=O)OCC)C1c1cccnc1 (stereo unspecified)	none (no result: IL1B NFkB pot, IL1B NFkB inh, HUVEC tox IL1B)
CC1(C)Cc2noc(N)c2C(C)(C)N1OC(=O)c1ccco1	none
c1coc(-c2nnc(-c3ccc4c(c3)OCO4)o2)c1	ERa SRC1 inh 65[fluorescence artefact?]
CCCC(CCC)C(=O)Nc1c[nH]c(=O)[nH]c1=O	none
Cc1nc(-c2ccc(O)c(O)c2)cs1	ERb SRC1 inh 59 (no result: IL1B NFkB pot, IL1B NFkB inh, HUVEC tox IL1B)
CCCCCCCC(=O)NC(Nc1ccc(S(N)(=O)=O)cc1)C(Cl)(Cl)Cl (stereo unspecified)	none (no result: ERb SRC1 inh, ERa SRC1 inh, ERa coact pot)
COCCCn1c2nc3ccccc3nc2c2c(=O)n(Cc3ccccc3Cl)cnc21	ERa coact pot 257 (no result: IL1B NFkB pot, IL1B NFkB inh, HUVEC tox IL1B)
COc1cc(C2CC(=O)N3CN(c4ccccc4C)CSC3=C2C#N)cc(OC)c1OC (stereo unspecified)	ERa coact pot 252.8[fluorescence artefact?]
CN(Cc1ccccc1)C(=O)CSc1nc2ccccc2c(=O)n1Cc1ccco1	none
Cn1c(SCc2ccccc2Cl)nc(C(F)(F)F)cc1=O	none (no result: ERb SRC1 inh, ERa SRC1 inh, ERa coact pot)
N#CCSc1nnc2sc3ccccc3n12	ERa SRC1 inh 87.0[fluorescence artefact?]
CCOC(=O)C1C(c2cccs2)NC(=O)NC1(O)C(F)(F)F (stereo unspecified)	ERa coact pot 527.4[fluorescence artefact?]
Cc1ccc(-n2nnnc2SCC(=O)c2c(N)n(CC(C)C)c(=O)n(C)c2=O)cc1	ERa coact pot 242
CCCCn1c(CCn2nc(C)c(Br)c2C)n[nH]c1=S	none (no result: ERb SRC1 inh, ERa SRC1 inh, ERa coact pot)
Cc1cc(C)cc(NC(=O)C2CCCN(c3nc(C)cc(C)n3)C2)c1 (stereo unspecified)	ERb SRC1 inh 74.6[fluorescence artefact?] (no result: IL1B NFkB pot, IL1B NFkB inh, HUVEC tox IL1B)
COc1ccc(-c2nnc3sc(-c4ccccc4OC)nn23)cc1	ERa coact pot 234 (no result: IL1B NFkB pot, IL1B NFkB inh, HUVEC tox IL1B)
N#C/C(=C/c1ccc(N2CCCCCC2)o1)c1cccc(F)c1	none
CCS(=O)(=O)Nc1ccc(C(=O)CC2(O)C(=O)Nc3ccccc32)cc1 (stereo unspecified)	ERa coact pot 218.7[fluorescence artefact?]
Cc1ccc2c(=O)cc(C(F)F)oc2c1	ERa SRC1 inh 55.2[fluorescence artefact?]
CC1CC(C)(C)NCc2ccccc21 (stereo unspecified)	ERb SRC1 inh 88[fluorescence artefact?]
COc1ccc(CN2C(=O)CN=C2Nc2cc(C)ccc2C)cc1	none
CCOC(=O)C1=C(C)NC(SCC(=O)O)=NC1c1ccccc1 (stereo unspecified)	none (no result: IL1B NFkB pot, IL1B NFkB inh, HUVEC tox IL1B)
COc1ccc(Cc2nn3c(-c4ccccc4OC)nnc3s2)cc1	none (no result: IL1B NFkB pot, IL1B NFkB inh, HUVEC tox IL1B)

Assay outcomes: PubChem BioAssay, several laboratories
